From PubChem BioAssay (EPA / NIEHS) come the findings set out here.

Records with an inconclusive call do not appear. Activity calls are given as the source filed them. The calls were made as follows: active = hit-call score of the fitted dose curve at least 0.9, where 1 is the maximum; inconclusive = response in the unintended direction; inactive = score below 0.9.

In general, AC50 refers to the concentration giving half of the maximal activity seen.

Sequence of Muscarinic acetylcholine receptor M3 (Homo sapiens) (P20309 whole entry, looked up): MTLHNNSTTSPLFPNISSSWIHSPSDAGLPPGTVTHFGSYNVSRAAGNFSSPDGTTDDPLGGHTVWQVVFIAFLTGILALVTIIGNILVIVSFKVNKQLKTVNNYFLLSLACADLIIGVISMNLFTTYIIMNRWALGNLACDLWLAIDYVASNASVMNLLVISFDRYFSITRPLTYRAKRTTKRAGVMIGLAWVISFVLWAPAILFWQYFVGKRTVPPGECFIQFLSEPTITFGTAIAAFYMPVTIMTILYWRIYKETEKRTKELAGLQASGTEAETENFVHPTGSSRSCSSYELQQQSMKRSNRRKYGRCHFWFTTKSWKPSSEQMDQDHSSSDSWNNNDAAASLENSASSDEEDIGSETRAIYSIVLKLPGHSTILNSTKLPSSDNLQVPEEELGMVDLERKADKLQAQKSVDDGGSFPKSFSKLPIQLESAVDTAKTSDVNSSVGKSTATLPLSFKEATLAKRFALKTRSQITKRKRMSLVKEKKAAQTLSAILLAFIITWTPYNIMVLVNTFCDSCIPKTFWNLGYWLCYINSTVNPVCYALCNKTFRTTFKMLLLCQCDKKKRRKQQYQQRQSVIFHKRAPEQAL
Sequence of human Leukotriene B4 Receptor 1 (LTB4-BLT1), LTB4R (gene 1241) (Q15722 whole entry, looked up): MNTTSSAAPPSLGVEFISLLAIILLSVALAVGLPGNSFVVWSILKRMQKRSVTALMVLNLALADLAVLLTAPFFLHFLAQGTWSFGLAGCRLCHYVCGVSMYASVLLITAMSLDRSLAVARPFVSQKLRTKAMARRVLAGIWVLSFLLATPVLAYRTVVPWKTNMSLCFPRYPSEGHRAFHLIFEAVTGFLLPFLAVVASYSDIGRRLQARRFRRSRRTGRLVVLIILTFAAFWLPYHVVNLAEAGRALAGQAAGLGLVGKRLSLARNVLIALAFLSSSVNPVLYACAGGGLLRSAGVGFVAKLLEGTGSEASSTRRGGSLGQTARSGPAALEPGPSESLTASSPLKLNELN

The target of the first test is Muscarinic acetylcholine receptor M1 (Homo sapiens) (UniProt P11229). Nature of the test: NVS_GPCR_hM1: NovaScreen (NVS) G Protein-Coupled Receptor Assay for human Muscarinic, M1 Receptor (AID 2283270). The essentials: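 Actives from a duplicate 25 uM single-point screen were retested in concentration series. Binding measured as displacement of a radioligand from CHO-derived receptor preparation, 1 h incubation, filtration and scintillation counting, analysed as signal loss against DMSO.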
Sequence of Muscarinic acetylcholine receptor M1 (Homo sapiens) (P11229 whole entry, looked up): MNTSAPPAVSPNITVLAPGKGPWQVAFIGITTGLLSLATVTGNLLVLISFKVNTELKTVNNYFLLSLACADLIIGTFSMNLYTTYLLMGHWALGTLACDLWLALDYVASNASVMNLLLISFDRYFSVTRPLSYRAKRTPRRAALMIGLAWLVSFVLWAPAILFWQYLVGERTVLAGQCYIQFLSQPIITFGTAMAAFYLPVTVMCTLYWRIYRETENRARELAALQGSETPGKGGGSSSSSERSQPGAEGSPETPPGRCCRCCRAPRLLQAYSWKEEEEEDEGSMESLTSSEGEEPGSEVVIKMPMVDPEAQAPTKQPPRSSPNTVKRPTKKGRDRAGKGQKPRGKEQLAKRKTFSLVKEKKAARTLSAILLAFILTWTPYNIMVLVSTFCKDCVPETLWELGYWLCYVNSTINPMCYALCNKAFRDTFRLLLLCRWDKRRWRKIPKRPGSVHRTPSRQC
For `Cc1nccn1-c1ccc(Sc2cccc(C3(C(N)=O)CCOCC3)c2)cc1`, the AC50 is 7.4 µM (active).
For `c1ccc(C(O[C@@H]2CCCN(CCc3ccc4c(c3)OCO4)C2)c2ccccc2)cc1`, the AC50 was 0.031 µM (active).
On the same count and under the same terms, in the case of `COc1cc(C(C)C)c2c(c1)S(=O)(=O)N(COc1cc(=O)n3cccc(OCCN4CCCCC4)c3n1)C2=O` it was 2 µM (active).
On to `CCn1nc(C)c2c1C(=O)NCC(c1ccc(O)cc1)=N2`, for which the molecule was classed as inactive.

In another test the target is human Leukotriene B4 Receptor 1 (LTB4-BLT1), LTB4R (gene 1241) (UniProt Q15722). Nature of the test: NVS_GPCR_hLTB4_BLT1: NovaScreen (NVS) G Protein-Coupled Receptor Assay for human Leukotriene B4 Receptor 1 (LTB4-BLT1) (AID 2283271). The essentials:
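Cell-free human neutrophil receptor preparation, 1 h exposure, radioligand binding read by filter scintillation counting. Single 25 uM duplicate screen, then concentration series topping at 50 uM; binding loss scored against DMSO baseline.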
Consider `NC(N)=O`, for which the result was inactive.
On the same count and under the same terms, the entry for `OCC(CO)(CO)CO` is “inactive”; for `CCCCCCCC1CCC(=O)O1` (configuration not stated) it is “inactive”.

The next test concerns the target Muscarinic acetylcholine receptor M3 (Homo sapiens) (UniProt P20309). The test is described as follows: NVS_GPCR_hM3: NovaScreen (NVS) G Protein-Coupled Receptor Assay for human Muscarinic, M3 Receptor (AID 2283272). The essentials: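 Radioligand displacement binding on human M3 receptor in CHO-derived membranes, 1 h incubation, filter-based scintillation counting. Primary screen in duplicate at 25 uM; actives followed up in concentration series; loss of signal versus DMSO.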
Regarding `Cc1nccn1-c1ccc(Sc2cccc(C3(C(N)=O)CCOCC3)c2)cc1`, the molecule was called inactive.
Take `O=S(=O)(O)c1ccc(N=Nc2c(O)ccc3cc(S(=O)(=O)O)ccc23)cc1`: the result was inactive.
On to `CCCCCCCCCCCCCCCCOS(=O)(=O)O`, for which the AC50 is 8.33 µM (active).
Consider `c1ccc(C(O[C@@H]2CCCN(CCc3ccc4c(c3)OCO4)C2)c2ccccc2)cc1`, for which the AC50 is 0.0184 µM (active).
Turning to `COc1cc(C(C)C)c2c(c1)S(=O)(=O)N(COc1cc(=O)n3cccc(OCCN4CCCCC4)c3n1)C2=O`, the AC50 was 8.91 µM (active).
